Sampled rows, rich in hits. Any-hit rate of the full collection: about 2.3%.
NTR1 ag = agonists of human neurotensin receptor NTR1; activation, % at 20 µM; NTR1-U2OS beta-arrestin-GFP spot imaging, agonist mode; actives 0.17% (n = 330,000); P30989;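 active = activation at or above 40% of the spot to cytoplasm intensity ratio, with at least 20 cells analyzed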;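 note: 0% = DMSO without peptide and 100% = 100 nM NTR1 peptide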
ABHD5-PLIN5 inh = blocks binding of human ABHD5 to perilipin-5 | Split G. princeps luciferase complementation, luminescence, 4 h | inhibition, % at 4 µM | actives 0.78% (n = 360,000) | Q00G26+Q8WTS1;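 active = inhibition above the mean inhibition across every tested compound plus 3 SD, cut at about 22% in these data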;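 note: 0% = DMSO only wells and the 100% control is not disclosed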
HTR2A ag = activates the mouse 5-HT2A serotonin receptor | CHO-K1 mHTR2A beta-arrestin complementation, luminescence; percent of 30 µM serotonin response | actives 0.66% (n = 360,000) | AID 624169 | activation, % at 7.6 µM | P35363;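 active = activation above a run cutoff, the mean activation of all tested compounds plus 3 SD, cut at about 14% in these data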;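 note: 0% = plate median of compound wells and 100% = 30 µM serotonin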
Beta2AR agonist = human beta-2 adrenergic receptor agonism by FAP | P07550 | Am2.2-beta2AR cells, FAP receptor internalization, flow cytometry | response, % (concentration not given with the values) | actives 0.43% (n = 340,000);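 active = response above a set limit, near 3 SD of response in nonfluorescent compounds, cut at about 42% in these data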
Target sequence (P07550 whole entry, looked up): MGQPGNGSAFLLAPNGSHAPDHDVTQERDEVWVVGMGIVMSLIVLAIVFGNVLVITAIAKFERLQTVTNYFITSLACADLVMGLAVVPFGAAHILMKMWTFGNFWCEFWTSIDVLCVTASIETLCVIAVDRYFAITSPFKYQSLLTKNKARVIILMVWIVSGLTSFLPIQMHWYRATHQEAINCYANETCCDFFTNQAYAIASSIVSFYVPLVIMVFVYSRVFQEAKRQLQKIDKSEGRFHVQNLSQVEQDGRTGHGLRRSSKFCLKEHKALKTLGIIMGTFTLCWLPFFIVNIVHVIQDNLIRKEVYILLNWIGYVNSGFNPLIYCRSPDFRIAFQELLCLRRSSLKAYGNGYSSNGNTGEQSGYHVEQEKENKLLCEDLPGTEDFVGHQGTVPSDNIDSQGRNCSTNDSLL
Granule exo inh = lytic granule exocytosis inhibition; inhibition, % at 10 µM; actives 0.66% (n = 360,000); TALL-104 LAMP-1 surface exposure, flow cytometry; cells stimulated with thapsigargin and PMA;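 active = inhibition above about 55%, limit read from the data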
MOR ag counter = OPRM1 agonism in mouse HTR2A counterscreen; shares compounds with HTR2A ag; U2OS OPRM1 beta-arrestin PathHunter, luminescence; DMSO 0%, DAMGO 9.3 µM 100%; activation, % at 9.3 µM; actives 5.3% (n = 2,300); AID 624380;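 active = mean activation above the mean of DMSO-only wells plus 3 SD, cut at about 0.5% in these data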
m5-HT2A ag conf = confirmation of mouse HTR2A serotonin receptor agonists. actives 19% (n = 2,300). activation, % at 7.6 µM. CHO-K1 PathHunter beta-arrestin recruitment, luminescence; DMSO 0%, 30 µM serotonin 100%. shares compounds with HTR2A ag;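 active = mean activation across triplicates above the hit threshold derived in the original primary screen, cut at about 15% in these data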
* marks the source's active call; other numbers are inactive results; . = no result shown.

SMILES	NTR1 ag	ABHD5-PLIN5 inh	HTR2A ag	Beta2AR agonist	Granule exo inh	MOR ag counter	m5-HT2A ag conf
O=C(Nc1cccc(OC(F)(F)F)c1)C1Cc2c(-c3ccc4c(c3)OCO4)ccnc2O1 (configuration not stated)	.	1.5	-2.7	.	-3.6	.	.
O=S1(=O)CC(N2CCN(Cc3ccccc3F)CC2)CN1Cc1cn(Cc2cccc(Cl)c2)nn1 (configuration not stated)	.	4.3	14.9*	.	2.9	-0.6	3.3
COc1coc(C(O)CN)cc1=O (configuration not stated)	-0.6	1.2	4.5	0.0	-7.5	.	.
Cc1ccc(NC(=O)CCNS(=O)(=O)c2ccc(OC(F)(F)F)cc2)c(O)c1	1.9	-1.5	-1.8	4.5	-0.3	.	.
COc1ccc(CC(=O)Nc2cc(C)on2)cc1OC	-2.2	-2.9	14.7*	-0.4	10.5	-0.8	-1.5
CCOc1ccccc1NC(=S)NC1CC2CCC1C2 (configuration not stated)	-0.5	3.0	-5.2	1.6	1.6	.	.
COC(=O)C1=C(CS(=O)(=O)c2cc(Cl)ccc2OC)NC(=O)NC1c1ccc(O)c(OC)c1 (configuration not stated)	1.5	-3.6	14.7*	-25.4	-0.1	-0.6	1.2
CC(C)Cc1ccc(S(=O)(=O)N2CCOCC2)cc1	0.3	-2.5	4.7	-2.4	-4.8	.	.
CC(=O)C1CCCN(C(=O)c2ccc3nc(Cc4cccc(Cl)c4)oc3c2)C1 (configuration not stated)	-1.4	-1.7	-5.4	3.8	-6.7	.	.
CN(C)c1ccc(C(C(=O)NCC2CCCO2)N(C(=O)c2snc(C(N)=O)c2N)c2ccccc2)cc1 (configuration not stated)	-1.3	1.8	3.9	-3.0	18.0	.	.
c1ccc(COc2cccc(CN3CCN(c4ccccn4)CC3)c2)cc1	0.4	1.2	35.9*	0.0	-4.4	-0.6	93.2*
COc1ccccc1NC(=O)CSc1nc(=O)n(Cc2ccncc2)c2c1CCCC2	0.9	8.0	0.6	1.1	-3.4	.	.
Cn1cc(CN2CCc3sccc3C2)c(-c2ccccc2F)n1	-0.2	-2.8	-2.0	-1.4	-3.6	.	.
O=C(c1cc(-c2ccco2)nc2ccccc12)N1CCCC(C(F)(F)F)C1 (configuration not stated)	0.5	11.5	3.6	-1.6	-0.2	.	.
O=C(/C=C/c1cccnc1)c1cc(F)ccc1O	1.7	0.0	-0.2	-4.7	-5.6	.	.
Cc1ccc(CN2CCN(c3ccccn3)CC2)s1	0.3	10.8	48.8*	-5.2	-1.2	-0.5	103.0*
COc1ccc(CCN2CC(C(=O)NCCCn3nc(C)cc3C)CCC2=O)cc1 (configuration not stated)	-0.8	11.3	18.3*	1.5	-4.2	-0.3	2.2
Cc1c(C(=O)N(C)Cc2ccc(F)cc2)sc(=O)n1Cc1ccccc1C#N	.	3.0	-2.3	.	-7.7	.	.
Brc1cccc(CN2CCN(c3ncccn3)CC2)c1	-0.4	5.3	33.5*	-2.7	-5.0	-0.3	83.7*
O=C(c1cc2ccccn2n1)N1CCN(c2ccccn2)CC1	1.8	0.4	17.4*	12.8	2.2	-0.5	-4.0
O=C1CCNc2c(Cl)cccc21	0.1	10.0	14.5*	-10.6	-7.5	-0.6	1.9
O=C(CNC(=O)c1ccc2c(c1)S(=O)(=O)N=C1CCCCCN12)Nc1ccc(F)c(F)c1	-0.3	3.5	-2.1	-10.5	12.5	.	.
CC(Sc1ccc(Cl)cc1)C(=O)NCc1ccc2c(c1)OCO2 (configuration not stated)	-1.3	0.7	22.2*	12.4	5.5	-0.6	1.6
COc1cccc(-c2nc(NCC3CCCO3)c3ccccc3n2)c1O (configuration not stated)	5.8	10.6	32.2*	12.4	1.8	-0.4	15.2*
COc1cc(C=c2c3ccccc3n3c2cc(-c2ccccc2)[n+]3C)cc(OC)c1OC	.	-27.8	1.8	-9.3	19.0	.	.

Screens deposited in PubChem by several laboratories.
